# From PubChem BioAssay (NCATS)
# For part of these data: Potency and affinity values are given separately. The source made the active and inactive calls. Where a call stands in place of a potency, no number is given. Residues, ends and D or L forms follow the SMILES beside them.
# Legend:
# [1] = Ebola virus entry assay, green fluorescence channel
# [2] = Ebola virus entry assay, blue channel fluorescence
# [3] = Ebola virus entry assay, blue channel fluorescence; remark: listed apart in the source
# [4] = Ebola virus entry assay, ratio channel readout
# [5] = Ebola virus entry assay, blue channel fluorescence; remark: listed apart in the source
# [6] = Ebola virus entry assay, ratio channel
# [7] = Ebola virus entry assay, green channel fluorescence
structure (smiles),measurement,setting,value
NC[C@H]1O[C@H](O[C@H]2[C@H](O)[C@@H](O[C@H]3O[C@H](CO)[C@@H](O)[C@H](N)[C@H]3O)[C@H](N)C[C@@H]2N)[C@H](O)[C@@H](O)[C@@H]1O,outcome,[1],inactive
same,outcome,[2],inactive
COc1cc([C@@H]2c3cc4c(cc3[C@@H](O[C@@H]3O[C@@H]5CO[C@@H](C)O[C@H]5[C@H](O)[C@H]3O)[C@H]3COC(=O)[C@H]23)OCO4)cc(OC)c1O,outcome,[3],inactive
same,outcome,[1],inactive
same,outcome,[2],inactive
CCOC(=O)[C@H](CCc1ccccc1)N[C@@H](C)C(=O)N1[C@H](C(=O)O)C[C@H]2CCCC[C@@H]21,outcome,[1],inactive
same,outcome,[4],inactive
same,outcome,[2],inactive
CCCC(C)(COC(N)=O)COC(N)=O,outcome,[1],inactive
same,outcome,[4],inactive
same,outcome,[2],inactive
CN1CCC[C@@H]1c1cccnc1,outcome,[5],inactive
same,outcome,[6],inactive
same,outcome,[7],inactive
COc1cc(CC(C)N)cc(OC)c1OC (stereo unspecified),outcome,[5],inactive
same,outcome,[6],inactive
same,outcome,[7],inactive
Cc1ccc(-c2ccccc2C#N)cc1,outcome,[5],inactive
same,outcome,[6],inactive
same,outcome,[7],inactive
Clc1ccc2c(c1)Nc1ccccc1S2,outcome,[5],inactive
same,outcome,[6],inactive
same,outcome,[7],inactive
CC(C)NC(C)C,outcome,[5],inactive
same,outcome,[6],inactive
same,outcome,[7],inactive
CCCCCCCCCCCCCCCCCCN(C)C,outcome,[5],inactive
same,outcome,[6],inactive
same,outcome,[7],inactive
CCCCCCCCCCCCCCCCOP(=O)([O-])OCC[N+](C)(C)C,outcome,[5],inactive
same,outcome,[6],inactive
same,outcome,[7],inactive
CC(C(=O)c1ccccc1)N(C)C (stereo unspecified),outcome,[5],inactive
same,outcome,[6],inactive
same,outcome,[7],inactive
Cc1cc(-n2nc3ccc(Cl)cc3n2)c(O)c(C(C)(C)C)c1,outcome,[5],inactive
same,outcome,[6],inactive
same,outcome,[7],inactive
O=C(Nc1cccc2c(=O)cc(-c3nn[nH]n3)oc12)c1ccc(OCCCCc2ccccc2)cc1,outcome,[5],inactive
same,outcome,[6],inactive
same,outcome,[7],inactive
CCN(CC)S(=O)(=O)c1ccc(C(=O)O)cc1,outcome,[5],inactive
same,outcome,[6],inactive
same,outcome,[7],inactive
CC(=O)OCC(=O)[C@@]1(O)CC[C@H]2[C@@H]3CCC4=CC(=O)CC[C@]4(C)[C@H]3C(=O)C[C@@]21C,outcome,[5],inactive
same,outcome,[6],inactive
same,outcome,[7],inactive
CC(C)OP(=O)(CP(=O)(OC(C)C)OC(C)C)OC(C)C,outcome,[5],inactive
same,outcome,[6],inactive
same,outcome,[7],inactive
CC(C)(C)NCC(O)COc1ccccc1OCC1CCCO1 (stereo unspecified),outcome,[5],inactive
same,outcome,[6],inactive
same,outcome,[7],inactive
COC(=O)[C@H](Cc1ccccc1)NC(=O)[C@@H](N)CC(=O)O (H-Asp-Phe-OMe),outcome,[5],inactive
same,outcome,[6],inactive
same,outcome,[7],inactive
NC(=O)NS(=O)(=O)c1ccc(N)cc1,outcome,[5],inactive
same,outcome,[6],inactive
same,outcome,[7],inactive
COC(=O)[C@@H]1[C@H]2C[C@H]3c4[nH]c5ccccc5c4CCN3C[C@@H]2CC[C@@H]1O,outcome,[5],inactive
same,outcome,[6],inactive
CCOc1ccc(NS(=O)(=O)c2ccc(N)cc2)nn1,outcome,[5],inactive
same,outcome,[6],inactive
same,outcome,[7],inactive
CCN[C@@H](C)Cc1cccc(C(F)(F)F)c1,outcome,[5],inactive
same,outcome,[6],inactive
same,outcome,[7],inactive
CN(C)c1ccc2nc3ccc(=[N+](C)C)cc-3sc2c1,outcome,[5],inactive
same,outcome,[6],inactive
same,outcome,[7],inactive
Nc1ccc(C(=O)Oc2ccccc2)c(O)c1,outcome,[5],inactive
same,outcome,[6],inactive
same,outcome,[7],inactive
O=C(NCC1CCCCN1)c1cc(OCC(F)(F)F)ccc1OCC(F)(F)F (stereo unspecified),AC50,[5],39.8 µM (active)
same,AC50,[6],35.5 µM (active)
same,outcome,[7],inactive
CCCNC(C)C(=O)Nc1ccccc1C (stereo unspecified),outcome,[5],inactive
same,outcome,[6],inactive
same,outcome,[7],inactive
NC(=O)c1cc([N+](=O)[O-])cc([N+](=O)[O-])c1,outcome,[5],inactive
same,outcome,[6],inactive
same,outcome,[7],inactive
Cc1cc2c(cc1S(N)(=O)=O)S(=O)(=O)CCC2,outcome,[5],inactive
same,outcome,[6],inactive
same,outcome,[7],inactive
C[C@]12C=CC(=O)C=C1CC[C@@H]1[C@@H]2[C@@H](O)C[C@@]2(C)[C@H]1CC[C@]2(O)C(=O)CO,outcome,[5],inactive
same,outcome,[6],inactive
same,outcome,[7],inactive
COCCCN1CCC(NC(=O)c2cc(Cl)c(N)c3c2OCC3)CC1,outcome,[5],inactive
same,outcome,[6],inactive
same,outcome,[7],inactive
NC1CCN(c2nc3c(cc2F)c(=O)c(C(=O)O)cn3-c2ccc(F)cc2F)C1 (stereo unspecified),outcome,[5],inactive
same,outcome,[6],inactive
same,outcome,[7],inactive
O=C(O)c1ccc[n+]([O-])c1,outcome,[5],inactive
same,outcome,[6],inactive
same,outcome,[7],inactive
CCCCN(CCCC)CCCOC(=O)c1ccc(N)cc1,outcome,[5],inactive
same,AC50,[6],8.91 µM (active)
COP(=S)(OC)Oc1ccc(SC)c(C)c1,outcome,[5],inactive
same,outcome,[6],inactive
same,outcome,[7],inactive
CC[N+](C)(CC)CCOC(=O)C1c2ccccc2Oc2ccccc21,outcome,[5],inactive
same,outcome,[6],inactive
same,outcome,[7],inactive
O=C(O)[C@@H]1CSCN1,outcome,[5],inactive
same,outcome,[6],inactive
same,outcome,[7],inactive
CN[C@@H]1[C@H](O)[C@H](NC)[C@H]2O[C@@]3(O)C(=O)C[C@@H](C)O[C@H]3O[C@@H]2[C@H]1O,outcome,[5],inactive
same,outcome,[6],inactive
same,outcome,[7],inactive
CC(=O)N/N=C/c1ccc([N+](=O)[O-])o1,outcome,[5],inactive
same,outcome,[6],inactive
same,outcome,[7],inactive
CC(C)(C)c1ccc(O)cc1,outcome,[5],inactive
same,outcome,[6],inactive
same,outcome,[7],inactive
CC(C)(C)C(=O)Oc1ccc(S(=O)(=O)Nc2ccccc2C(=O)NCC(=O)O)cc1,outcome,[5],inactive
same,outcome,[6],inactive
same,outcome,[7],inactive
O=C(O)CCCC[C@@H]1SC[C@@H]2NC(=O)N[C@@H]21,outcome,[5],inactive
same,outcome,[6],inactive
same,outcome,[7],inactive
O=C(O)c1cc(=O)c2c(OCC(O)COc3cccc4oc(C(=O)O)cc(=O)c34)cccc2o1,outcome,[5],inactive
same,outcome,[6],inactive
same,outcome,[7],inactive
C[C@H]1C[C@@H]2[C@H]([C@@H](O)C[C@@]3(C)[C@H]2CC[C@]3(O)C(=O)CO)[C@@]2(C)C=CC(=O)C=C12,outcome,[5],inactive
same,outcome,[6],inactive
same,outcome,[7],inactive
CC(C)C[C@H](NC(=O)CNC(=O)[C@H](Cc1ccc(O)cc1)NC(=O)[C@H](CO)NC(=O)[C@H](Cc1c[nH]c2ccccc12)NC(=O)[C@H](Cc1cnc[nH]1)NC(=O)[C@@H]1CCC(=O)N1)C(=O)N[C@@H](CCCN=C(N)N)C(=O)N1CCC[C@H]1C(=O)NCC(N)=O (stereo in doubt),outcome,[5],inactive
same,outcome,[6],inactive
same,outcome,[7],inactive
CC(=O)c1ccc(O)c(C(N)=O)c1,outcome,[5],inactive
same,outcome,[6],inactive
same,outcome,[7],inactive
O=C(/C=C/c1ccccc1)OCc1ccccc1,outcome,[5],inactive
same,outcome,[6],inactive
same,outcome,[7],inactive
NS(=O)(=O)c1cc(C(=O)O)cc(N2CCCC2)c1Oc1ccccc1,outcome,[5],inactive
same,outcome,[6],inactive
same,outcome,[7],inactive
CCCCCCCCCCCCCCCCCC(=O)OCC(O)CO (stereo unspecified),outcome,[5],inactive
same,outcome,[6],inactive
same,outcome,[7],inactive
COc1ccc2cc([C@H](C)C(=O)O)ccc2c1,outcome,[5],inactive
same,outcome,[6],inactive
same,outcome,[7],inactive
CC(C)C(=O)c1c(C(C)C)nn2ccccc12,outcome,[5],inactive
same,outcome,[6],inactive
same,outcome,[7],inactive
Cc1ncsc1CCCl,outcome,[5],inactive
same,outcome,[6],inactive
same,outcome,[7],inactive
O=C1C(O)=C(O)C(=O)C(O)=C1O,outcome,[5],inactive
same,outcome,[6],inactive
same,outcome,[7],inactive
Cc1cnc(NC(=O)C2=C(O)c3ccccc3S(=O)(=O)N2C)s1,outcome,[5],inactive
same,outcome,[6],inactive
same,outcome,[7],inactive
COc1c2c(cc3c1OCO3)CCN(C)C2,outcome,[5],inactive
same,outcome,[6],inactive
same,outcome,[7],inactive
COc1cc(-c2ccc(=O)[nH]n2)ccc1OC(F)F,outcome,[5],inactive
same,outcome,[6],inactive
same,outcome,[7],inactive
CC(=O)N(CC(O)CO)c1c(I)c(C(=O)NCC(O)CO)c(I)c(C(=O)NCC(O)CO)c1I (stereo unspecified),outcome,[5],inactive
same,outcome,[6],inactive
same,outcome,[7],inactive
CCOC(=O)O[C@]1(C(=O)OCCl)CC[C@H]2[C@@H]3CCC4=CC(=O)C=C[C@]4(C)[C@H]3[C@@H](O)C[C@@]21C,outcome,[5],inactive
same,outcome,[6],inactive
same,outcome,[7],inactive
COCCc1ccccn1,outcome,[5],inactive
same,outcome,[6],inactive
same,outcome,[7],inactive
CCCCCCCC/C=C\CCCCCCCC(=O)NCc1ccc(O)c(OC)c1,AC50,[5],7.08 µM (active)
same,outcome,[6],inactive
same,outcome,[7],inactive
O=C1CC[C@@H](C(=O)O)N1,outcome,[5],inactive
same,outcome,[6],inactive
same,outcome,[7],inactive
CO[C@@]1(NC(=O)CSC[C@@H](N)C(=O)O)C(=O)N2C(C(=O)O)=C(CSc3nnnn3C)CS[C@@H]21,outcome,[5],inactive
same,outcome,[6],inactive
same,outcome,[7],inactive
c1ccc2c(CC3=NCCN3)cccc2c1,AC50,[5],39.8 µM (active)
same,outcome,[6],inactive
same,outcome,[7],inactive
NS(=O)(=O)c1ccc(Cl)c(S(N)(=O)=O)c1,outcome,[5],inactive
same,outcome,[6],inactive
same,outcome,[7],inactive
CN1CCN(C(=O)C2CCCCC2)CC1,outcome,[5],inactive
same,outcome,[6],inactive
same,outcome,[7],inactive
C/C=C/C=N/NC(=O)c1ccncc1,outcome,[5],inactive
same,outcome,[6],inactive
same,outcome,[7],inactive
CC(=O)OCC(=O)[C@@]1(O)[C@H](OC(C)=O)C[C@H]2[C@@H]3CCC4=CC(=O)C=C[C@]4(C)[C@@]3(F)[C@@H](O)C[C@@]21C,outcome,[5],inactive
same,outcome,[6],inactive
same,outcome,[7],inactive
CC(=O)CC(c1ccc([N+](=O)[O-])cc1)c1c(O)c2ccccc2oc1=O (stereo unspecified),outcome,[5],inactive
same,outcome,[6],inactive
same,outcome,[7],inactive
CC(O)CN(CCN(CC(C)O)CC(C)O)CC(C)O (stereo unspecified),outcome,[5],inactive
same,outcome,[6],inactive
same,outcome,[7],inactive
CO[C@]12C[C@@H](COC(=O)c3cncc(Br)c3)CN(C)[C@@H]1Cc1cn(C)c3cccc2c13,AC50,[5],22.4 µM (active)
same,AC50,[6],20 µM (active)
same,outcome,[7],inactive
CCCN(CCC)C(=O)Cc1c(-c2ccc(Cl)cc2)nc2ccc(Cl)cn12,outcome,[5],inactive
same,outcome,[6],inactive
same,outcome,[7],inactive
Cc1oc(=O)oc1CN1CCN(c2cc3c(cc2F)c(=O)c(C(=O)O)c2n3C(C)S2)CC1 (stereo unspecified),outcome,[5],inactive
same,outcome,[6],inactive
same,outcome,[7],inactive
CCC(CC)(CNC(=O)CCCO)c1cccc(OC)c1,outcome,[5],inactive
same,outcome,[6],inactive
same,outcome,[7],inactive
CC(=O)Oc1cc(C(C)C)c(OCCN(C)C)cc1C,outcome,[5],inactive
same,outcome,[6],inactive
same,outcome,[7],inactive
CCN[C@@H](C)Cc1ccccc1,outcome,[5],inactive
same,outcome,[6],inactive
same,outcome,[7],inactive
N=C(N=C(N)N)N1CCOCC1,outcome,[5],inactive
same,outcome,[6],inactive
same,outcome,[7],inactive
CCOC(=O)C(O)c1ccccc1 (stereo unspecified),outcome,[5],inactive
same,outcome,[6],inactive
same,outcome,[7],inactive
COC(=O)c1cc(Cl)ccc1OC,outcome,[5],inactive
same,outcome,[6],inactive
same,outcome,[7],inactive
NC(N)=NS(=O)(=O)c1ccc(N)cc1,outcome,[5],inactive
same,outcome,[6],inactive
same,outcome,[7],inactive
NC1CCN(c2cccc(Cl)n2)CC1,outcome,[5],inactive
same,outcome,[6],inactive
same,outcome,[7],inactive
CCOC(=O)NNc1ccc(N(CC)CC(C)O)nn1 (stereo unspecified),outcome,[5],inactive
same,outcome,[6],inactive
same,outcome,[7],inactive
c1ccc2c(c1)sc1ccccc12,outcome,[5],inactive
same,outcome,[6],inactive
same,outcome,[7],inactive
O=C1CCCc2c(O)cccc21,outcome,[5],inactive
same,outcome,[6],inactive
same,outcome,[7],inactive
